Each structure is given as a SMILES string. Where two headings read alike, the source gives them in different places.

Results on five compounds are retold here after article PMC11062922 (Nature Chemical Biology, 2023).

Experiment [1] relates to AAK1. More on the design: species or system human, MV4-11 + K-562 + COLO205 + SK-N-BE2 + OVCAR-8. Particulars: read-out: apparent Kd, n = 1.
Experiment [2] has as its system BMP2K. On the set-up: species or system human, MV4-11 + K-562 + COLO205 + SK-N-BE2 + OVCAR-8. The settings on record: read-out: apparent Kd, n = 1.
Experiment [3] relates to CLK1. More on the design: species or system human, MV4-11 + K-562 + COLO205 + SK-N-BE2 + OVCAR-8. Particulars: read-out: apparent Kd; compound concentrations:100 nM and 1000 nM (sheet 'Samples'); n = 1.
Experiment [4] has as its system CLK4. On the set-up: species or system human, MV4-11 + K-562 + COLO205 + SK-N-BE2 + OVCAR-8. Particulars: read-out: apparent Kd; compound concentrations:100 nM and 1000 nM (sheet 'Samples'); n = 1.
In experiment [5] the test system is CSNK2A1;CSNK2A3. On the set-up: species or system human, MV4-11 + K-562 + COLO205 + SK-N-BE2 + OVCAR-8. The settings on record: read-out: apparent Kd, n = 1.
Experiment [6] has as its system CSNK2A2. More on the design: species or system human, MV4-11 + K-562 + COLO205 + SK-N-BE2 + OVCAR-8. Particulars: read-out: apparent Kd, n = 1.
For experiment [7], the system named is FLT4. More on the design: species or system human, MV4-11 + K-562 + COLO205 + SK-N-BE2 + OVCAR-8. The settings on record: read-out: apparent Kd, n = 1.
Experiment [8] relates to GAK. More on the design: species or system human, MV4-11 + K-562 + COLO205 + SK-N-BE2 + OVCAR-8. Particulars: read-out: apparent Kd, n = 1.
The subject of experiment [9] is GSK3A. On the set-up: species or system human, MV4-11 + K-562 + COLO205 + SK-N-BE2 + OVCAR-8. The settings on record: read-out: apparent Kd, n = 1.
Experiment [10] concerns GSK3B. On the set-up: species or system human, MV4-11 + K-562 + COLO205 + SK-N-BE2 + OVCAR-8. Particulars: read-out: apparent Kd, n = 1.
For experiment [11], the system named is MELK. More on the design: species or system human, MV4-11 + K-562 + COLO205 + SK-N-BE2 + OVCAR-8. Particulars: read-out: apparent Kd; compound concentrations:100 nM and 1000 nM (sheet 'Samples'); n = 1.
Experiment [12] relates to NUAK1. On the set-up: species or system human, MV4-11 + K-562 + COLO205 + SK-N-BE2 + OVCAR-8. Particulars: read-out: apparent Kd; compound concentrations:100 nM and 1000 nM (sheet 'Samples'); n = 1.
The test system of experiment [13] is PAK4. More on the design: species or system human, MV4-11 + K-562 + COLO205 + SK-N-BE2 + OVCAR-8. The settings on record: read-out: apparent Kd, n = 1.
In experiment [14] the test system is PKN1. On the set-up: species or system human, MV4-11 + K-562 + COLO205 + SK-N-BE2 + OVCAR-8. The settings on record: read-out: apparent Kd; compound concentrations:100 nM and 1000 nM (sheet 'Samples'); n = 1.
Experiment [15] relates to PKN3. On the set-up: species or system human, MV4-11 + K-562 + COLO205 + SK-N-BE2 + OVCAR-8. The settings on record: read-out: apparent Kd, n = 1.
Experiment [16] relates to PRKAG1. More on the design: species or system human, MV4-11 + K-562 + COLO205 + SK-N-BE2 + OVCAR-8. Particulars: read-out: apparent Kd, n = 1.
Experiment [17] deals with Q6ZSR9 (human, UniProt Q6ZSR9). On the set-up: species or system MV4-11 + K-562 + COLO205 + SK-N-BE2 + OVCAR-8. Particulars: read-out: apparent Kd, n = 1.
The subject of experiment [18] is RET. More on the design: species or system human, MV4-11 + K-562 + COLO205 + SK-N-BE2 + OVCAR-8. The settings on record: read-out: apparent Kd; compound concentrations:100 nM and 1000 nM (sheet 'Samples'); n = 1.
The subject of experiment [19] is SIK2. On the set-up: species or system human, MV4-11 + K-562 + COLO205 + SK-N-BE2 + OVCAR-8. The settings on record: read-out: apparent Kd, n = 1.
For experiment [20], the system named is PKN3. The settings on record: hek293t cells.
The mark [21] stands for this setting: compound concentrations:100 nM and 1000 nM (sheet 'Samples').
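Throughout, for IC50: NanoBRET target engagement in HEK293T cells transiently expressing full-length PKN3 with C-terminal NanoLuc, displacement of fluorescent tracer K5 (500 nM), BRET read after 2 h equilibration at 37 °C.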

Sequence of Q6ZSR9 (Q6ZSR9 whole entry, looked up): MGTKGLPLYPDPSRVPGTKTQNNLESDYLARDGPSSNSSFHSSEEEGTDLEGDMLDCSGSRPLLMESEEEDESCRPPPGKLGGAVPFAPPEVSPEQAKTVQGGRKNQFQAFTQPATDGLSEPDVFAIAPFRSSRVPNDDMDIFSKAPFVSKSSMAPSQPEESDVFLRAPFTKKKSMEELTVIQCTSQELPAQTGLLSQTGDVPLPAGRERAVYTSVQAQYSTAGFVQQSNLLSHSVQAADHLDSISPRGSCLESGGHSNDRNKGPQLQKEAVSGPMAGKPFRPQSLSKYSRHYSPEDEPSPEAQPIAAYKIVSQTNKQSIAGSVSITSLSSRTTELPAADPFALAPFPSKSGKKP

Take `O=C1NC(=O)C(N2CCc3ccccc32)=C1c1ccccc1Cl` [SB-373598]: the potency estimated from few doses in experiment [1] (setting [21]) was 284 nM; in experiment [2] (setting [21]), 478 nM; in experiment [3], 275 nM; in experiment [4], 246 nM; in experiment [5] (setting [21]) it was 315 nM; in experiment [6] (setting [21]), 301 nM. In addition, the potency estimated from few doses in experiment [7] (setting [21]) was 478 nM; in experiment [8] (setting [21]), 167 nM; in experiment [9] (setting [21]), 104 nM; in experiment [10] (setting [21]) it was 177 nM; in [11], 1000 nM; in experiment [12] it was 287 nM. Also, the potency estimated from few doses in experiment [13] (setting [21]) was 298 nM; in experiment [14] it was 1180 nM; in experiment [15] (setting [21]), 566 nM; in experiment [16] (setting [21]), 215 nM; in [17] (setting [21]) it was 280 nM; in experiment [18], 239 nM. For the same compound, in experiment [19] (setting [21]), the potency estimated from few doses is 192 nM.
With `Cc1cccc(Nc2nc(N[C@H]3CCCC[C@H]3N)ncc2C(N)=O)c1.Cl` [GSK986310C], the potency estimated from few doses in experiment [13] (setting [21]) is 322 nM.
For `Cl.NCc1ccc(-c2nc(-c3ccc(Cl)c(O)c3)c(-c3ccncc3)[nH]2)cc1` [SB-476429-A], in [15] (setting [21]), the potency estimated from few doses was 36 nM. In addition, the IC50 in experiment [20] (read-out: Average, SD, n = 4) was found to be 243 nM; in experiment [20] (read-out: Rep 1), 589 nM; in experiment [20] (read-out: Rep 2), 211 nM; in experiment [20] (read-out: Rep 3), 86.7 nM; in experiment [20] (read-out: Rep 4) it was 85.4 nM.
For the compound `CCn1c(-c2nonc2N)nc2c(C#CC(C)(C)O)nc(CN3CCCC3)cc21` [GSK1000163A], the potency estimated from few doses in experiment [15] (compound concentrations: 100 nM and 1000 nM (sheet 'Samples'), CATDS: 0.30633787059967998) was 558 nM; in experiment [17] (compound concentrations: 100 nM and 1000 nM (sheet 'Samples'), CATDS: 0.15882546471257), 2130 nM. For the same compound, the IC50 in [20] (read-out: Average, SD, n = 4) amounted to 6970 nM; in [20] (read-out: Rep 1), 11100 nM; in experiment [20] (read-out: Rep 2) it was 9200 nM; in [20] (read-out: Rep 3), 6130 nM; in experiment [20] (read-out: Rep 4) it was 1430 nM.
On to `CN(c1ccc(NC(=O)N2CCN(CCCN3CCOCC3)CC2)cc1)c1ccnc(Nc2ccc(CS(C)(=O)=O)cc2)n1.Cl` [GW830899A], for which the potency estimated from few doses in experiment [1] (compound concentrations: 100 nM and 1000 nM (sheet 'Samples'), CATDS: 3.8742372830354199E-2) is 411 nM; in experiment [2] (compound concentrations: 100 nM and 1000 nM (sheet 'Samples'), CATDS: 2.31268992433276E-2) it was 1070 nM; in [5] (compound concentrations: 100 nM and 1000 nM (sheet 'Samples'), CATDS: 1.98938138742078E-2), 1550 nM; in [6] (compound concentrations: 100 nM and 1000 nM (sheet 'Samples'), CATDS: 2.19439033786193E-2), 1210 nM; in experiment [7] (compound concentrations: 100 nM and 1000 nM (sheet 'Samples'), CATDS: 1.9888583471378E-2) it was 1550 nM; in experiment [8] (compound concentrations: 100 nM and 1000 nM (sheet 'Samples'), CATDS: 3.3242042513279398E-2) it was 528 nM. Further, the potency estimated from few doses was 525 nM in [9] (compound concentrations: 100 nM and 1000 nM (sheet 'Samples'), CATDS: 3.3329188882870099E-2); 796 nM in [10] (compound concentrations: 100 nM and 1000 nM (sheet 'Samples'), CATDS: 2.6554458888549098E-2); 1490 nM in [13] (compound concentrations: 100 nM and 1000 nM (sheet 'Samples'), CATDS: 2.0205846564267299E-2); 2080 nM in experiment [15] (compound concentrations: 100 nM and 1000 nM (sheet 'Samples'), CATDS: 1.8045605554117099E-2); 1020 nM in experiment [16] (compound concentrations: 100 nM and 1000 nM (sheet 'Samples'), CATDS: 2.3560969184091798E-2); 831 nM in experiment [17] (compound concentrations: 100 nM and 1000 nM (sheet 'Samples'), CATDS: 2.6002877269984698E-2). Besides, the potency estimated from few doses in [19] (compound concentrations: 100 nM and 1000 nM (sheet 'Samples'), CATDS: 2.0988983059189802E-2) is 1350 nM.
